# Assay results published in PubChem BioAssay (Tox21).
# Several values for one entry are separate records, joined by “and”; a condition that tells them apart may be missing. Identical values can stand only once. Inconclusive results are not listed. Activity calls are given as the source filed them. Calls follow the shape of the dose curve; as a rule, active = well fitted cell-killing curve with a large enough effect in the repeat runs; inconclusive = weak or mixed curves; inactive = no such curve, though single readings can be large or run the other way.
# Test: qHTS assay for identifying genotoxic compounds that show differential cytotoxicity against isogenic chicken DT40 cell lines with known DNA damage response pathways - Rad54/Ku70 mutant cell line (AID 743015); also: nearly all actives have a fitted effect of over 60% in size; also: potency is read from the fitted curve at half-maximal effect
# Details: DT40 Rad54/Ku70 mutant viability, CellTiter-Glo, 40 h; series mostly up to 66.8 µM; activity change, negative = cytotoxicity: at the top concentration
# % is scaled to controls: 0 for no effect and ±100 for the full control effect.
Structure (SMILES),"activity change, negative = cytotoxicity",Potency
CCCCNC(=O)NCCCC,4.94% (inactive),
CCCN(CCC)CCc1cccc2c1CC(=O)N2,0.921% (inactive),
CC(=O)CC(C)C,-0.684% (inactive),
CCSC(=O)N(CC(C)C)CC(C)C,9.99% (inactive),
N=C(N)c1ccc2cc(OC(=O)c3ccc(N=C(N)N)cc3)ccc2c1,4.29% (inactive),
O=C1CC2CC1C1CCCC21 (stereo not drawn),8.92% (inactive),
O=c1n(CCO)c(=O)n(CCO)c(=O)n1CCO,-1.56% [at 95.1 µM] (inactive),
O=C(O)CN(CCOCCOCCN(CC(=O)O)CC(=O)O)CC(=O)O,5.42% (inactive),
CCN1CCC[C@H]1CNC(=O)c1cc(S(N)(=O)=O)ccc1OC,11.1% (inactive),
COCCc1ccc(OCC(O)CNC(C)C)cc1 (stereo not drawn),,inactive
CC(=O)OCC(CCn1cnc2cnc(N)nc21)COC(C)=O,7.56% (inactive),
CCn1ccnc1CC1COc2ccccc2O1 (stereo not drawn),-0.707% (inactive),
CC1(C)CO[C@@H](CC(=O)O)CN1,1.77% (inactive),
CC(C)(CC(=O)O)C(=O)O,1.53% (inactive),
CCCCC/C=C\CCC=O,2.08% (inactive),
O=C1CCCN1C1CCCCC1,-17.5% (inactive),
CC(C)(c1ccc(O)cc1)c1ccc(O)cc1,,49.2 µM (active)
C=C(C)C(=O)OCCCCCCCC(C)C,4.34% [at 95.1 µM] (inactive),
ClC(Cl)(Br)Br,2.79% (inactive),
COC(=O)c1cc(C(=O)OC)cc(S(=O)(=O)O)c1,-0.788% (inactive),

Structure (SMILES),"activity change, negative = cytotoxicity",Potency
CC/C=C\CCOC(C)=O,-6.48% (inactive),
CC(=O)OCC(=O)[C@@]1(O)CC[C@H]2[C@@H]3CCC4=CC(=O)CC[C@]4(C)[C@H]3C(=O)C[C@@]21C,-1.83% (inactive),
N[C@H]1CN(c2c(F)cc3c(=O)c(C(=O)O)cn(C4C[C@H]4F)c3c2Cl)CC12CC2 (stereo partly drawn),6.93% (inactive),
C[C@H]1C[C@@H](O)CC(C)(C)C1,4.06% (inactive),
CC(=O)N(CC(O)CO)c1c(I)c(C(=O)NCCO)c(I)c(C(=O)NCC(O)CO)c1I (stereo not drawn),2.25% (inactive),
O=C(CCCN1CCC(O)(c2cccc(C(F)(F)F)c2)CC1)c1ccc(F)cc1,,11.9 µM (active)
CC(C)(O)C(=O)c1ccccc1,2.92% (inactive),
OC(CCN1CCCCC1)(c1ccccc1)C1CC2C=CC1C2 (stereo not drawn),,23.7 µM (active) and 21.1 µM (active)
CC(=O)Nc1ccc(S(N)(=O)=O)cc1,-2.3% (inactive),
C[N+](C)(C)CCCCCC[N+](C)(C)C,4.4% (inactive),
O=C(O)COc1nn(Cc2ccccc2)c2ccccc12,8.47% (inactive),
CCCCOCCOCCOCc1cc2c(cc1CCC)OCO2,,34.7 µM (active)
CC1(C)C(O)C(C)(C)C1O (stereo not drawn),2.58% (inactive),
NC(=O)COCCN1CCN(C(c2ccccc2)c2ccc(Cl)cc2)CC1 (stereo not drawn),,26.6 µM (active)
COc1ccc2c(c1)c(CC(=O)OCC(=O)O)c(C)n2C(=O)c1ccc(Cl)cc1,9.3% (inactive),
CCN(Cc1ccncc1)C(=O)C(CO)c1ccccc1 (stereo not drawn),6.25% (inactive),
CCc1nccnc1CC,-15.9% [at 30.7 µM] (inactive),
OC1CCCCC1c1ccccc1 (stereo not drawn),2.57% (inactive),
O=S(O)CO,,inactive

# Test: qHTS assay to identify small molecule antagonists of the androgen receptor (AR) signaling pathway - cell viability counter screen (AID 743033; also: nearly all actives have a fitted effect of over 45% in size)
# Details: AR-bla HEK293 viability, CellTiter-Glo luminescence, 16 h; series mostly up to 58.5 µM; activity change, negative = cytotoxicity: at the top concentration
Structure (SMILES),"activity change, negative = cytotoxicity",Potency
CCCCNC(=O)NCCCC,5.16% (inactive),
CCCN(CCC)CCc1cccc2c1CC(=O)N2,0.369% (inactive),
CC(=O)CC(C)C,3.4% (inactive),
CCSC(=O)N(CC(C)C)CC(C)C,0.393% (inactive),
N=C(N)c1ccc2cc(OC(=O)c3ccc(N=C(N)N)cc3)ccc2c1,9.94% (inactive),
O=C1CC2CC1C1CCCC21 (stereo not drawn),18.6% (inactive),
O=c1n(CCO)c(=O)n(CCO)c(=O)n1CCO,0.829% [at 78.9 µM] (inactive),
O=C(O)CN(CCOCCOCCN(CC(=O)O)CC(=O)O)CC(=O)O,0.17% (inactive),
CCN1CCC[C@H]1CNC(=O)c1cc(S(N)(=O)=O)ccc1OC,3.01% (inactive),
COCCc1ccc(OCC(O)CNC(C)C)cc1 (stereo not drawn),,inactive
CC(=O)OCC(CCn1cnc2cnc(N)nc21)COC(C)=O,6.54% (inactive),
CCn1ccnc1CC1COc2ccccc2O1 (stereo not drawn),8.37% (inactive),
CC1(C)CO[C@@H](CC(=O)O)CN1,2.35% (inactive),
CC(C)(CC(=O)O)C(=O)O,12.3% (inactive),
CCCCC/C=C\CCC=O,5.35% (inactive),
O=C1CCCN1C1CCCCC1,0.633% (inactive),
CC(C)(c1ccc(O)cc1)c1ccc(O)cc1,,inactive
C=C(C)C(=O)OCCCCCCCC(C)C,3.63% [at 78.9 µM] (inactive),
ClC(Cl)(Br)Br,2.32% (inactive),
COC(=O)c1cc(C(=O)OC)cc(S(=O)(=O)O)c1,-4.2% (inactive),

Structure (SMILES),"activity change, negative = cytotoxicity",Potency
CC/C=C\CCOC(C)=O,3.44% (inactive),
CC(=O)OCC(=O)[C@@]1(O)CC[C@H]2[C@@H]3CCC4=CC(=O)CC[C@]4(C)[C@H]3C(=O)C[C@@]21C,-1.28% (inactive),
N[C@H]1CN(c2c(F)cc3c(=O)c(C(=O)O)cn(C4C[C@H]4F)c3c2Cl)CC12CC2 (stereo partly drawn),8.55% (inactive),
C[C@H]1C[C@@H](O)CC(C)(C)C1,1.76% (inactive),
CC(=O)N(CC(O)CO)c1c(I)c(C(=O)NCCO)c(I)c(C(=O)NCC(O)CO)c1I (stereo not drawn),-1.85% (inactive),
O=C(CCCN1CCC(O)(c2cccc(C(F)(F)F)c2)CC1)c1ccc(F)cc1,-15.4% (inactive),
CC(C)(O)C(=O)c1ccccc1,5.85% (inactive),
OC(CCN1CCCCC1)(c1ccccc1)C1CC2C=CC1C2 (stereo not drawn),,inactive
CC(=O)Nc1ccc(S(N)(=O)=O)cc1,1.57% (inactive),
C[N+](C)(C)CCCCCC[N+](C)(C)C,4.46% (inactive),
O=C(O)COc1nn(Cc2ccccc2)c2ccccc12,0.444% (inactive),
CCCCOCCOCCOCc1cc2c(cc1CCC)OCO2,2.1% (inactive),
CC1(C)C(O)C(C)(C)C1O (stereo not drawn),6.1% (inactive),
NC(=O)COCCN1CCN(C(c2ccccc2)c2ccc(Cl)cc2)CC1 (stereo not drawn),-2.62% (inactive),
COc1ccc2c(c1)c(CC(=O)OCC(=O)O)c(C)n2C(=O)c1ccc(Cl)cc1,3.63% (inactive),
CCN(Cc1ccncc1)C(=O)C(CO)c1ccccc1 (stereo not drawn),7.54% (inactive),
CCc1nccnc1CC,1.73% [at 27 µM] (inactive),
OC1CCCCC1c1ccccc1 (stereo not drawn),10.9% (inactive),
O=S(O)CO,,inactive
